Gli-Sufu antag – Gli-Sufu pathway antagonists, primary screen, luciferase luminescence, Sufu-KO-LIGHT cells, uHTS. AID 588413, 2011. Sufu-KO-LIGHT fibroblasts, Gli luciferase reporter luminescence. 340,000 tested, 0.74% active. inhibition, % at 5 µM;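 active = inhibition above about 55%, limit read from the data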
Mdm2-MdmX inh – inhibitors of human Mdm2-MdmX association, primary screen, cell-based, luminescence, split luciferase, SaOS-2, uHTS; Protein Mdm4 (Homo sapiens) + E3 ubiquitin-protein ligase Mdm2 (Homo sapiens), …; SaOS-2 split-luciferase Mdm2/MdmX complementation; inhibition, % at 8 µM; 330,000 tested, 3% active; AID 485346, 2010;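 active = inhibition of at least 50% at 8 µM in the primary screen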
697 NFkB inh – inhibitors of PMA/ionomycin-induced NF-kB reporter, 697 cells, primary screen, B-cell NF-kB inhibitor project, cell-based, luminescence, uHTS. AID 435022, 2010. inhibition, % at 4 µM. 697 B-cell NF-kB luciferase reporter, 16 h. 330,000 tested, 0.33% active; in the data active = inhibition above about 35%
Beta apoptosis – inhibitors of cytokine-induced beta cell apoptosis, primary screen, luminescence | protection from apoptosis, % (no concentration beside the values) | INS-1E cytokine-induced death, ATP luminescence, 48 h; percent of positive-control rescue, neutral wells zero | 300,000 tested, 0.8% active;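 active = Every replicate reaches about 75%, or at least half do and their mean reaches it too, limit read from the data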;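 note: higher means more ATP so stronger rescue from cytokine killing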
Jurkat NFkB inh – inhibitors of induced NF-kB luciferase reporter, primary screen, TCR NF-kB activation inhibitor project, cell-based, luminescence, uHTS | Jurkat, PMA/ionomycin-induced NF-kB luciferase reporter | inhibition, % at 4 µM | 330,000 tested, 0.53% active; in the data active = inhibition above about 50%
CSC inhib – cancer stem cell viability inhibitors, primary screen, luminescence; cancer stem cell-like cells viability; inhibition, % at 7.5 µM; 300,000 tested, 1.1% active; in the data active = inhibition above about 75%; tested in HMLE shEcad cells
Jurkat NFkB conf – PMA/ionomycin-induced NF-kB reporter inhibitors, Jurkat retest, confirmation, T-cell NF-kB inhibitor project, cell-based, luminescence, single concentration. shares compounds with Jurkat NFkB inh. Jurkat NF-kB luciferase, 16 h. inhibition, % at 4 µM. 2,700 tested, 27% active;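 active = inhibition reaching about 45% at 4 µM in either replicate, limit read from the data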
Large screens that a line does not name were inactive (follow-up assays come after a bar, where shown). An excerpt weighted towards active compounds, which were near 4.5% of everything screened.

CCOC(=O)/C(=C\c1ccc(N2CCC(c3ccccc3)=N2)cc1)C(C)=O	none (no result: Mdm2-MdmX inh, 697 NFkB inh, Beta apoptosis, Jurkat NFkB inh, CSC inhib)
N#CCC(=O)N/N=C\c1cccc(OC/C=C/c2ccccc2)c1	none
Cc1cc(C)cc(N/C(N)=N/c2nc(C)cc(C)n2)c1	Jurkat NFkB inh 51 | Jurkat NFkB conf inactive
Cc1ccc(S(=O)(=O)N2CCCCC2CCNC(=O)C(=O)NCc2ccccc2)cc1 (centres undefined)	Jurkat NFkB inh 63 | Jurkat NFkB conf inactive
CCCCn1c(N)c(N(CCOC)C(=O)c2ccc(-c3ccc(C(C)=O)cc3)o2)c(=O)[nH]c1=O	none
O=C(Nc1cccc(S(=O)(=O)N2CCCC2)c1)c1ccc(Cl)nc1	Jurkat NFkB inh 63.3 | Jurkat NFkB conf inactive
COC(=O)/C=C/c1ccccc1S(=O)(=O)N(Cc1ccccc1)Cc1ccco1	Jurkat NFkB inh 55.9 | Jurkat NFkB conf inactive
COc1ccc(C(=O)OCC(=O)Nc2sccc2C(N)=O)cc1[N+](=O)[O-]	none (no result: CSC inhib)
Brc1ccc2c(c1)C(C1=NCCN1)c1ccccc1CS2 (centres undefined)	Jurkat NFkB inh 60.0 (no result: CSC inhib) | Jurkat NFkB conf 56.5
N#Cc1ccccc1Cn1cc(/C=N/Nc2ccc([N+](=O)[O-])cn2)c2ccccc21	Jurkat NFkB inh 67 | Jurkat NFkB conf inactive
C=CCNC(=S)NNC(=O)c1ccccc1OCC	none
Cc1ccc(NC(=O)Nc2ccon2)cc1Cl	none
CC(=O)c1ccc(NC(=O)Nc2ccc(Cl)cc2)cc1	none | Jurkat NFkB conf inactive
O=c1cc(-c2ccc(O)cc2)oc2c1ccc1ccccc12	none
COc1cc(OC)cc(C(=O)NCC(=O)OC2CCCCC2=O)c1 (centres undefined)	none (no result: CSC inhib)
COc1ccc(CN2CCC(n3nccc3NC(=O)c3cccc(F)c3)CC2)cc1O	none
Cc1ccc(O)c(N/C=C/C(=O)c2ccc(F)cc2)c1	Jurkat NFkB inh 85.2 | Jurkat NFkB conf inactive
CC1CCC(C(C)C)C(OCC(O)CNC(C)(C)C)C1 (centres undefined)	none
Cc1cccc(NC(=O)Nc2ccccc2[N+](=O)[O-])n1	none
Cc1ccc(OCC(=O)NCCNC(=O)c2ccccn2)cc1	none (no result: CSC inhib)
Cn1nccc1C(=O)OCC(=O)Nc1cccc(Cl)c1	none (no result: CSC inhib)
Cc1ccc(C(=O)/C=C\Nc2ccc(C)c(C)c2)cc1	none | Jurkat NFkB conf inactive
COc1ccc2oc(C(=O)Nc3ccccn3)c(C)c2c1	none | Jurkat NFkB conf inactive
OC1(C#CCN2CCCC2)CCCCC1	none (no result: Beta apoptosis)
O=C(O)c1ccc(O)c(O)c1	none (no result: Beta apoptosis)
CC(=O)NC12CC3CC(C1)CC(C(=O)N1CCN(S(=O)(=O)c4ccccc4C#N)CC1)(C3)C2	none (no result: Mdm2-MdmX inh, 697 NFkB inh, Beta apoptosis, Jurkat NFkB inh, CSC inhib)
O=C(COc1ccc(Cl)cc1)NNC(=O)c1ccccn1	none
COc1ccc(C(=O)Nc2ccnn2C2CCN(C(=O)c3cnsn3)CC2)cc1	none
O=C(/C=C/Nc1cccc([N+](=O)[O-])c1)c1cccs1	none (no result: Beta apoptosis) | Jurkat NFkB conf inactive
Cc1cc(-c2ccc(C(C)C)c(S(=O)(=O)N3CCN(c4ccccc4)CC3)c2)on1	Jurkat NFkB inh 52.7 | Jurkat NFkB conf 47.1
CNc1nc(N)c([N+](=O)[O-])c(NC2CCCCC2)n1	none
COc1cc(C)c(CN2CCN(C(C)C(=O)NC(C)c3ccccc3)CC2)cc1OC (centres undefined)	none
Cc1noc(C)c1NC(=O)Nc1ccc2c(c1)C(=O)N([C@@H](C)CO)C[C@@H](C)[C@@H](CN(C)Cc1ccc3c(c1)OCO3)O2	none
Cc1cc2oc3ccc(NCCCn4ccnc4)cc3c(=O)c2cc1C	none (no result: Beta apoptosis) | Jurkat NFkB conf inactive
O=C(NCCc1ccccc1)C(=O)NCC1CCCN1S(=O)(=O)c1ccccc1 (centres undefined)	Jurkat NFkB inh 56 | Jurkat NFkB conf inactive
N#Cc1c(NCCN)nc(NCc2ccccc2)c2c1CCN(Cc1ccccc1)C2	none (no result: Mdm2-MdmX inh, 697 NFkB inh, Beta apoptosis, Jurkat NFkB inh, CSC inhib)
CC1CCCCN1C(=O)COC(=O)c1ccc(=O)n(Cc2ccccc2)n1 (centres undefined)	none (no result: CSC inhib)
O=C(Nc1cccc2ccccc12)OC1C=CS(=O)(=O)C1 (centres undefined)	Jurkat NFkB inh 90 (no result: CSC inhib) | Jurkat NFkB conf 65
Cc1ccc(C(=O)/C=C/Nc2ccc([N+](=O)[O-])cc2Br)cc1	none | Jurkat NFkB conf inactive
Clc1ccc(Nc2ncnc3c2cnn3-c2ccccc2)cc1	none
Clc1ccc(-c2cc(-c3ccccc3)on2)cc1	none | Jurkat NFkB conf inactive
COC(=O)c1ccc(N/C=C\C(=O)c2ccc3c(c2)OCO3)cc1	none
O=S(=O)(c1ccc(S(=O)(=O)N(Cc2ccccc2)Cc2ccco2)cc1)N1CCCC1	none
O=C(Nc1cccc(C(F)(F)F)c1)c1sc(Cl)nc1C(F)(F)F	Jurkat NFkB inh 97.5 | Jurkat NFkB conf 70.8
c1ccc(C[C@H]2CNCCN2CC2(c3ccccc3)CC2)cc1	none
O=C(NCCCO)C(=O)Nc1ccc2c(c1)N(S(=O)(=O)c1cccs1)CCC2	none (no result: CSC inhib)
CCCCOc1ccc(C(=O)NCC(=O)NCCOc2ccccc2OC)cc1	none
O=C(COc1ccc(Cl)cc1Br)N1CCN(c2ncccn2)CC1	none (no result: Beta apoptosis, CSC inhib)
COc1cc(SC)ccc1C(=O)Nc1ccon1	none
CCc1ccc(OCC(=O)NNCC(=O)Nc2ccc(OC)cc2)cc1	none (no result: Beta apoptosis, CSC inhib)
COC(=O)c1ccc(-c2cc3onc(-c4ccccc4)c3c(=O)n2C)cc1	none
CCCCCCN1Cc2ccccc2C1	none
O=C(NC1CC1)c1sc2cc(Cl)ccc2c1Cl	none (no result: Beta apoptosis)
O=C(/C=C/c1ccco1)NC(=S)Nc1cccc(-c2nc3ccccc3s2)c1	none
COC(=O)[C@H](CCSC)NC(=O)Nc1cccc(Br)c1	none
COc1ccc(/C=N/NC(=O)c2cccnc2)cc1CN1CCCc2ccccc21	none (no result: Gli-Sufu antag)
Cc1ccccc1-c1cc(-c2ccccc2O)on1	none (no result: CSC inhib) | Jurkat NFkB conf inactive
Cc1nn(CC(=O)Nc2ccc(N3CCOCC3)cc2)c(C)c1[N+](=O)[O-]	none
Cc1ccc(Nc2nc(N/N=C/c3c[nH]c4ccccc34)nc(N3CCOCC3)n2)cc1	Jurkat NFkB inh 89.3 (no result: CSC inhib) | Jurkat NFkB conf inactive
CC(C)(C)c1ccc(C(=O)N/C(N)=N/c2nc3ccccc3o2)cc1	none
O=[N+]([O-])c1cccc(-c2ccc3nnc(SCc4cccnc4)n3n2)c1	none (no result: Mdm2-MdmX inh, 697 NFkB inh, Beta apoptosis, Jurkat NFkB inh, CSC inhib)
Cc1c(Cl)cccc1-n1cnc(=O)c2ccccc21	none
C[C@]12CC[C@@H]3c4cc(O)c(O)cc4CC[C@H]3[C@@H]1CC[C@@H]2O	Jurkat NFkB inh 52 | Jurkat NFkB conf inactive
Oc1ccccc1-c1cc(-c2cccc(F)c2)n[nH]1	none | Jurkat NFkB conf inactive
O=C(COC(=O)CNC(=O)c1ccc(Cl)cc1Cl)Nc1ccc(N2CCOCC2)cc1	none (no result: CSC inhib)
Cc1ccc(-n2c(O)c(C=Nc3ccccc3-c3n[nH]c(=S)[nH]c3=O)c3ccccc3c2=O)cc1C	none (no result: Beta apoptosis, CSC inhib)
CCOc1ccccc1NC(=O)Cn1nnc(C(=O)NCc2ccco2)c1N	Jurkat NFkB inh 69 | Jurkat NFkB conf 56
